Data reported in PubChem BioAssay AID1159580 (chemical genetic matrix, 2015).
The whole screen tested about 5,500 compounds, of which about 2,000 (36%) were called active. Roughly 18% stayed inconclusive and do not appear here. Rule as the data show it: active = normalized growth mostly below about 0.91 (no sharp cut-off); inconclusive = no clear call, values can overlap the other calls; inactive = mostly above about 0.92. The list shows a part of the results.

Test: chemical genetic growth profiling, strain panel (AID 1159580);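 also: tested at 20 µM; growth read once vehicle control cultures reached saturation at 30 °C; 1 = growth at the plate median or of vehicle wells; lower values mean less growth of the strain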
Conditions: S. cerevisiae deletion strains, growth OD

Measured: normalized growth

CCNc1nc(Cl)nc(NCC)n1
inactive: locus YAL013W, strain DEP1, active compounds read low 1 | locus YAL021C, strain ccr4, active compounds read low 0.983 | locus YAL026C, strain drs2, active compounds read low 1 | locus YAL030W, strain snc1, active compounds read low 0.992 | locus YBL061C, strain skt5, active compounds read low 0.991 | locus YBR009C, strain hhf1, active compounds read low 0.995 | locus YBR021W, strain FUR4, active compounds read low 1.03 | locus YBR023C, strain chs3, active compounds read low 0.995 | locus YBR171W, strain sec66, active compounds read low 0.99 | locus YBR229C, strain ROT2, active compounds read low 0.993 | locus YBR231C, strain swc5, active compounds read low 0.993 | locus YBR279W, strain paf1, active compounds read low 1 | locus YCL011C, strain gbp2, active compounds read low 1 | locus YCL016C, strain dcc1, active compounds read low 1.01 | locus YCL029C, strain bik1, active compounds read low 0.999 | locus YCL061C, strain MRC1, active compounds read low 0.989 | locus YCL069W, strain vba3, active compounds read low 0.968 | locus YCR088W, strain abp1, active compounds read low 0.995 | locus YDL005C, strain med2, active compounds read low 0.988 | locus YDL035C, strain GPR1, active compounds read low 1 | locus YDL040C, strain nat1, active compounds read low 0.999 | locus YDL074C, strain BRE1, active compounds read low 0.975 | locus YDL101C, strain DUN1, active compounds read low 1.01 | locus YDL134C, strain PPH21, active compounds read low 1.01 | locus YDL185W, strain tfp1, active compounds read low 0.991 | locus YDL192W, strain arf1, active compounds read low 1 | locus YDR001C, strain nth1, active compounds read low 0.998 | locus YDR069C, strain doa4, active compounds read low 0.979 | locus YDR101C, strain arx1, active compounds read low 0.994 | locus YDR137W, strain rgp1, active compounds read low 1.01 | locus YDR150W, strain NUM1, active compounds read low 0.971 | locus YDR159W, strain sac3, active compounds read low 0.979 | locus YDR162C, strain NBP2, active compounds read low 0.97 | locus YDR195W, strain ref2 0.942 | locus YDR297W, strain sur2, active compounds read low 0.982 | locus YDR318W, strain mcm21, active compounds read low 1 | locus YDR334W, strain swr1, active compounds read low 0.996 | locus YDR335W, strain msn5, active compounds read low 0.989 | locus YDR388W, active compounds read low 1 | locus YDR392W, strain spt3, active compounds read low 1.01 | locus YDR502C, strain sam2, active compounds read low 1.01 | locus YEL003W, strain gim4, active compounds read low 1.01 | locus YEL037C, strain rad23, active compounds read low 1 | locus YEL061C, strain CIN8 (second series), active compounds read low 0.997 | locus YEL061C, strain CIN8, active compounds read low 0.997 | locus YER015W, strain faa2, active compounds read low 1 | locus YER016W, strain bim1, active compounds read low 1.01 | locus YER110C, active compounds read low 0.996 | locus YER111C, strain swi4, active compounds read low 0.996 | locus YER155C, strain BEM2 (second series), active compounds read low 0.973 | locus YER155C, strain BEM2, active compounds read low 1 | locus YER167W, strain BCK2, active compounds read low 1 | locus YFR010W, strain ubp6, active compounds read low 1 | locus YGL078C, strain dbp3, active compounds read low 1 | locus YGL086W, strain mad1, active compounds read low 1 | locus YGL167C, strain pmr1, active compounds read low 1 | locus YGL173C, strain kem1, active compounds read low 0.99 | locus YGL227W, strain vid30, active compounds read low 0.978 | locus YGL240W, strain doc1, active compounds read low 0.986 | locus YGL248W, strain PDE1, active compounds read low 1.03 | locus YGL253W, strain hxk2, active compounds read low 0.993 | locus YGR078C, strain PAC10, active compounds read low 0.989 | locus YGR135W, strain pre9, active compounds read low 1 | locus YGR229C, strain SMI1, active compounds read low 1 | locus YGR252W, strain gcn5, active compounds read low 1.02 | locus YHR013C, strain ard1, active compounds read low 0.998 | locus YHR027C, strain rpn1, active compounds read low 1 | locus YHR030C, strain SLT2, active compounds read low 0.98 | locus YHR079C, strain IRE1 (second series), active compounds read low 1.01 | locus YHR094C, strain hxt1, active compounds read low 1 | locus YHR129C, strain ARP1, active compounds read low 0.96 | locus YHR142W, strain chs7, active compounds read low 1.02 | locus YHR200W, strain rpn10, active compounds read low 1.01 | locus YIL066C, strain RNR3, active compounds read low 1.01 | locus YIL073C, strain SPO22, active compounds read low 1.09 | locus YIL125W, strain kgd1, active compounds read low 1 | locus YIR030C, strain dcg1, active compounds read low 1.01 | locus YJL092W, strain hpr5, active compounds read low 1 | locus YJL095W, strain BCK1 (second series), active compounds read low 0.994 | locus YJL095W, strain BCK1, active compounds read low 0.994 | locus YJL115W, strain asf1, active compounds read low 1 | locus YJL129C, strain trk1, active compounds read low 0.986 | locus YJL134W, strain LCB3, active compounds read low 0.993 | locus YJL154C, strain vps35, active compounds read low 0.992 | locus YJL164C, strain tpk1, active compounds read low 0.999 | locus YJL166W, strain qcr8, active compounds read low 0.987 | locus YJL168C, strain set2, active compounds read low 1.01 | locus YJL187C, strain SWE1 (second series), active compounds read low 1
